# Source: PubChem BioAssay (EPA / NIEHS)
# Activity calls are given as the source filed them. The calls were made as follows: active = hit-call score of the fitted dose curve at least 0.9, where 1 is the maximum; inactive = score below 0.9.
# Read-out: Glutamate-cysteine ligase catalytic (GCLC), GCLC (gene 2729)
# Test: LTEA_HepaRG_GCLC: Life Technologies and Expression Analysis (LTEA) Assay for Glutamate-cysteine ligase catalytic (GCLC) using HepaRG (AID 2283498)
# Conditions: mRNA level, 48 h; actives raise or lower the signal
# Experimental: LTEA_HepaRG is a cell based, multiplexed-readout assay that uses HepaRG, a human liver cell line, with measurements taken at 48 hours after chemical dosing on a 96-well plate.LTEA_HepaRG_GCLC is one of 102 assay component(s) measured in the LTEA HepaRG cell culture assay. It is a marker of Oxidative Stress.Data from the assay component LTEA_HepaRG_GCLC was analyzed into 1 endpoint. This assay endpoint, LTEA_HepaRG_GCLC, was analyzed with bidirectional fitting relative to DMSO as the negative control and baseline of activity. Using a type of inducible reporter, measures of mRNA induction for gain or loss-of-signal activity can be used to understand regulation of transcription factor activity. To generalize the intended target to other relatable targets, this assay endpoint is annotated to the ligase intended target family, where the subfamily is C-N ligase.
# A total of 1060 chemcials from the ToxCast library were tested in eight-point concentration-response experiments. Cell culture and cytotoxicity assays were conducted at Thermo Fisher Scientific's Custom Services facility (Madison, WI). A single lot of human HepaRG cells (Thermo Fisher Scientific, Frederick, MD) was used for the cell culture experiments. 96-well format collagen type I coated plates of human HepaRG cells were prepared using established methods. Briefly, cryopreserved HepaRG cells were thawed, plated at a density of approximately 100,000 cells/well in HepaRG Thaw, Plate, and General Purpose media (HPRG770, Thermo Fisher Scientific), and incubated for 48 hours. 0.5% DMSO was selected as vehicle control to balance the requisite need of DMSO in HepaRG cultures to maintain differentiation (for example, baseline metabolism, proportions of hepatocytes vs. cholangiocytes), while enabling further hepatic receptor pathway activation (for example, PXR and CAR) in response to chemical exposure. 48 hours after plating, the culture medium was replaced with HepaRG Serum-Free Incudtion Media. Cells were exposed to each test chemical in duplicate and maintained in CO2 incubators for another 48 hours. Chemical plates were thawed to room temperature and 200x concentrations of treatment groups were prepared. 8-point conentration-reponse curves were made with the highest exposure at 100 uM, followed by half-log dilutions, all in 0.5% DMSO. Each test plate contained variouse controls, induction positive controls (1mM phenobarbital), cytotoxicity positive controls ([…] aflatoxin B1), vehicle controls (0.5% DMSO), and total lysis controls (0.5% DMSO). Cell morphology images were taken using an Essen IncuCyte FLR automated microscope, with six 96-well plates imaged in about 24 minutes. Images were captured and exported and JPEG files. Spent culture media was transfered to black-well plates for the LDH assay, and remaining media was sorted at -80 C for later use. Cells were treated with RLT buffer and frozen until shipped for gene expression analysis. Total RNA was isolated from the cell suspension in 75 uL of Buffer RLT (Qiagen, Germantown, MD 20874) by Quintiles/Expression Analysis (Durham, NC) using a custom isolation procedure. Total RNA from each plate well was transferred to a preamplification plate. Fluidigm's 96.96 Dynamic ArrayTM (Fluidigm, Amsterdam, the Netherlands) technology was used for gene expression analyses by quantitative reverse transcription polymerase chain reaction (qRT-PCR, performed by Quintiles/Expression Analysis, Durham, NC)89. Standard TaqManTM Assays (Applied Biosystems/ThermoFisher Scientific, Foster City, CA) were used to assess the expression of 93 genes selected based on their selectivity and sensitivity to important hepatic receptors known to be modulated by environmental chemicals; importance in human hepatocyte functionality; and hepatotoxicity. […]
Compound,outcome,AC50
Cc1ccc([N+](=O)[O-])cc1C,inactive,–
O=C(O)C1C(C(=O)O)C2(Cl)C(Cl)=C(Cl)C1(Cl)C2(Cl)Cl (stereo not given),–,50 µM (active)
CCCN(CCC)c1c([N+](=O)[O-])cc(C(C)C)cc1[N+](=O)[O-],inactive,–
CCC(C)(C)c1ccc(O)cc1,inactive,–
Nc1cc2c3c(c1)C(c1ccccc1)=N[C@@H](NC(=O)c1cccnc1)C(=O)N3CC2,inactive,–
CCC1(c2ccccc2)C(=O)N=C(O)NC1=O (stereo not given),inactive,–
Cc1ccc(N)cc1N,inactive,–
O=P1(N(CCCl)CCCl)NCCCO1 (stereo not given),inactive,–
COCCOCCO,inactive,–
c1ccc2c(c1)Nc1ccccc1S2,inactive,–
CC(C)(C)c1ccc(O)cc1,inactive,–
CN(C)C(=O)Cl,inactive,–
CC(Cl)(Cl)C(=O)O,inactive,–
c1nc[nH]n1,inactive,–
ClC(Cl)(Cl)c1ccccc1,inactive,–
CC(Cc1ccc(OCC(=O)O)cc1)NCC(O)c1csc(C(F)(F)F)n1 (stereo not given),inactive,–
CCOc1ccc(C(C)(C)COCc2cccc(Oc3ccccc3)c2)cc1,inactive,–
CCCCCCCc1ccc(O)cc1,inactive,–
CCCCc1ccccc1,inactive,–
Cc1cccc(N)c1,inactive,–

Compound,outcome,AC50
CC(C)(C)OOC(C)(C)C,inactive,–
O=[N+]([O-])c1ccc(Cl)c(Cl)c1,inactive,–
CCOC(=O)c1ccccc1C(=O)OCC,inactive,–
Nc1ccc(Cl)cc1,inactive,–
ClC1=C(Cl)C2(Cl)C3C(Cl)C(Cl)CC3C1(Cl)C2(Cl)Cl (stereo not given),inactive,–
CCCCN(CCCC)N=O,inactive,–
OCC1CO1 (stereo not given),inactive,–
CSC(C)(C)C=NO,inactive,–
CCCCN(CCCC)SN(C)C(=O)Oc1cccc2c1OC(C)(C)C2,inactive,–
O=P(Oc1ccccc1)(Oc1ccccc1)Oc1ccccc1,–,74.9 µM (active)
Nc1ccc2ccccc2c1,inactive,–
ClC(Cl)c1ccccc1,inactive,–
CCOS(=O)(=O)OCC,inactive,–
CCNc1nc(Cl)nc(NC(C)(C)C)n1,inactive,–
Cc1ccc(O)cc1C,inactive,–
c1ccc(OP(Oc2ccccc2)Oc2ccccc2)cc1,inactive,–
c1cc2c3c(cccc3c1)CC2,inactive,–
O=[N+]([O-])c1ccccc1,inactive,–
[N-]=[N+]=[N-],inactive,–
CCOP(=S)(OCC)SCSCC,inactive,–
